Results on 31 compounds are retold here after the supplement of paper PMC11624193, “Coupling cellular drug-target engagement to downstream pharmacology with CeTEAM” (Nature Communications, 2024).

Where “and” joins values, the source holds several entries; their conditions need not be identical. Equal entries are not always repeated. Structures can show the parent of a compound that is named as a salt.

In this assay the target is PARP1 L713F-nLuc biosensor (HCT116) (UniProt P09874). The assay can be described thus: PARP1 L713F-nLuc/akaLuc ratio relative to DMSO control (biosensor stabilization) (fold change); higher = more PARP1 biosensor stabilization (target engagement / stabilizer), active = hit call of the paper. Conditions: stock concentration (mM; final µM = stock mM x 1): 10; 24 h;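 active = log2 fold change beyond 2 SD from the library mean after excluding viability outliers; inactive = within 2 SD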.
Chain of PARP1 L713F-nLuc biosensor (HCT116) (P09874 whole entry L713F, looked up): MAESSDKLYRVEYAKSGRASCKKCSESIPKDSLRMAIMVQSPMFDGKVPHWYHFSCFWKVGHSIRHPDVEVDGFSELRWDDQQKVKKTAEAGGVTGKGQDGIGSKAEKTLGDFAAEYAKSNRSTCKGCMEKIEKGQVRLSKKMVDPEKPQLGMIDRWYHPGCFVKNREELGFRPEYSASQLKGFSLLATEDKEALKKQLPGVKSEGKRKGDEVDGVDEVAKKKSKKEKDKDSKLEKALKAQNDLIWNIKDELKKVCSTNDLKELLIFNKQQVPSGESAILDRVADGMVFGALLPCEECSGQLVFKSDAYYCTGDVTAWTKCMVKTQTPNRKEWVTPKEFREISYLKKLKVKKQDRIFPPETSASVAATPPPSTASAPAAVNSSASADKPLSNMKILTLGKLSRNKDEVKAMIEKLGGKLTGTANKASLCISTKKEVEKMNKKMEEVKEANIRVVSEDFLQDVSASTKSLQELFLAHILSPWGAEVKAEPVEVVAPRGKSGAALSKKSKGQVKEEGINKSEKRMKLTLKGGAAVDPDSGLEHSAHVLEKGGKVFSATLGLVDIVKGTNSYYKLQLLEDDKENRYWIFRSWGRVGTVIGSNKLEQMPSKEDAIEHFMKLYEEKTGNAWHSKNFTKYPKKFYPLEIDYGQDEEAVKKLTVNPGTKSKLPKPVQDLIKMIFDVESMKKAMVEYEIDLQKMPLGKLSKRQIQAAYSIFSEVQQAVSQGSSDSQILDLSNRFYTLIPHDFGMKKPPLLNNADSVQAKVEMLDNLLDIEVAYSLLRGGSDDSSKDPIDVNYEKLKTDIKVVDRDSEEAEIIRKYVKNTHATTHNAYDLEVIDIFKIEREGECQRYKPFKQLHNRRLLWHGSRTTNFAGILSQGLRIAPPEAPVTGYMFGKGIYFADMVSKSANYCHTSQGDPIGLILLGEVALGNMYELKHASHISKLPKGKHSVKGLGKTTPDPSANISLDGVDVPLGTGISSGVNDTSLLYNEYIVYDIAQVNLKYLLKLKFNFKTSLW
As to `NC(=O)c1ccc(I)c([N+](=O)[O-])c1` [Iniparib], the “PARP1 L713F-nLuc/akaLuc ratio” value was 1.12 (inactive). Take `CCN(CC)Cc1cc(Nc2ccnc3cc(Cl)ccc23)ccc1O` [Amodiaquine (dihydrochloride dihydrate)]: the “PARP1 L713F-nLuc/akaLuc ratio” value was 0.819 (inactive).

As to `Nc1nc2cc(CC[C@H]3C[C@@H](n4ccc5c(N)ncnc54)[C@H](O)[C@@H]3O)ccc2cc1Br`, the “PARP1 L713F-nLuc/akaLuc ratio” value was 0.465 (inactive). `Cc1cnc(Nc2ccc(OCCN3CCCC3)cc2)nc1Nc1cccc(S(=O)(=O)NC(C)(C)C)c1` [Fedratinib (hydrochloride hydrate)]: the “PARP1 L713F-nLuc/akaLuc ratio” value was 0.551 (inactive).

`CC1=C(C)C(=O)C(C(C)(C)CC(=O)N(CCCCSC[C@H]2O[C@@H](n3cnc4c(N)ncnc43)[C@H](O)[C@@H]2O)Cc2cccc(-c3ccc(Cl)cc3)c2)=C(C)C1=O`: the “PARP1 L713F-nLuc/akaLuc ratio” value was 0.784 (inactive). `CC#CC(=O)N1CC[C@@H](n2c(=O)n(-c3ccc(Oc4ccccc4)cc3)c3c(N)ncnc32)C1` [ONO-4059 (GS-4059) hydrochloride]: the “PARP1 L713F-nLuc/akaLuc ratio” value was 1.06 (inactive). Next, `COc1ccc2c(=O)c(-c3ccccc3)coc2c1` [7-Methoxyisoflavone]: 0.63 (inactive); `O=C(O)CC[C@H](O)C(=O)O` [L-2-Hydroxyglutaric acid (disodium)]: 1.2 (inactive). As to `CC(=O)O[C@@H]1CC[C@@]2(C)[C@@H](CC[C@]3(C)[C@@H]2C(=O)C=C2[C@@H]4[C@@H](C)[C@H](C)CC[C@]4(C)CC[C@]23C)[C@@]1(C)C(=O)O`, the “PARP1 L713F-nLuc/akaLuc ratio” value was 1.18 (inactive). Consider `Cn1cncc1[C@@](N)(c1ccc(Cl)cc1)c1ccc2c(c1)c(-c1cccc(Cl)c1)cc(=O)n2C` [Tipifarnib], for which the “PARP1 L713F-nLuc/akaLuc ratio” value was 0.456 (inactive). Take `C/C(=N\NC(=O)c1cccc(S(=O)(=O)N2CCN(C)CC2)c1)c1cc(Cl)ccc1O` [Seclidemstat]: the “PARP1 L713F-nLuc/akaLuc ratio” value was 0.552 (inactive).

Take `COc1cc2ncnc(Nc3ccc(O)c(Br)c3)c2cc1OC`: the “PARP1 L713F-nLuc/akaLuc ratio” value is 0.973 (inactive). As to `CN1CCN(c2ccc(-c3cccc(CN4CCOCC4)c3)cc2NC(=O)c2c[nH]c(=O)cc2C(F)(F)F)CC1`, the “PARP1 L713F-nLuc/akaLuc ratio” value was 0.636 (inactive). In the case of `Cc1cc(C(C)Nc2ccccc2)c2nc(N3CCOCC3)cc(=O)n2c1` (stereo unspecified), the “PARP1 L713F-nLuc/akaLuc ratio” value is 0.773 (inactive). With `CNc1cc(Nc2cccn(-c3ccccn3)c2=O)nn2c(C(=O)N[C@@H]3C[C@@H]3F)cnc12`, the “PARP1 L713F-nLuc/akaLuc ratio” value was 0.72 (inactive).

For `CN1CCN(c2ccc3nc(-c4ccc5nc(-c6cccc(OCCCC(=O)NCCCN=[N+]=[N-])c6)[nH]c5c4)[nH]c3c2)CC1` [Targapremir-210], the “PARP1 L713F-nLuc/akaLuc ratio” value is 1.46 (inactive).

Take `C[C@H](Nc1ncnc2[nH]cnc12)c1cc2ccc(F)cc2nc1-c1ccccn1`: the “PARP1 L713F-nLuc/akaLuc ratio” value is 0.767 (inactive). On to `COc1cc(Nc2ncc3c(n2)-c2ccc(Cl)cc2C(c2c(F)cccc2OC)=NC3)ccc1C(=O)O` [Alisertib (MLN8237)], for which the “PARP1 L713F-nLuc/akaLuc ratio” value is 1.12 (inactive). As to `Cc1cccc(CC(=O)N2CCc3c2ccc(-c2cn(C)c4ncnc(N)c24)c3F)n1`, the “PARP1 L713F-nLuc/akaLuc ratio” value was 1.05 (inactive). Next, `CN1CCC(COc2cnc(-c3cccc(Cn4nc(-c5cccc(C#N)c5)ccc4=O)c3)nc2)CC1`: 0.968 (inactive). `O=C(O)CCNc1cc(N2CCc3ccccc3CC2)nc(-c2cccnc2)n1`: the “PARP1 L713F-nLuc/akaLuc ratio” value is 1.22 (inactive). Under `NC(=O)c1cccc2[nH]c(-c3ccc(C4CCCN4)cc3F)nc12` (stereo unspecified) stands 4.24 (active); under `COC(=O)c1ccc(OC(=O)CCCCCCC(=O)NO)cc1` [Remetinostat], 1.25 (inactive).

With `N#Cc1ccc(C(c2ccc(C#N)cc2)n2cncn2)cc1` [Letrozole], the “PARP1 L713F-nLuc/akaLuc ratio” value was 1.4 (inactive). Under `N#Cc1c(O)c2c(-c3ccc(-c4ccccc4O)cc3)csc2[nH]c1=O` stands 0.692 (inactive).

For `O=C(/C=C\n1cnc(-c2cc(C(F)(F)F)cc(C(F)(F)F)c2)n1)NNc1ccccn1` [Verdinexor (KPT-335)], the “PARP1 L713F-nLuc/akaLuc ratio” value was 0.35 (inactive). In the case of `CC(C)N(CCCNC(=O)Nc1ccc(C(C)(C)C)cc1)C[C@H]1O[C@@H](n2cc(Br)c3c(N)ncnc32)[C@H](O)[C@@H]1O`, the “PARP1 L713F-nLuc/akaLuc ratio” value was 0.82 (inactive) and 0.934 (inactive). Under `CCCCCCCc1ccc(CCc2cccc(O)c2C(=O)O)cc1` stands 0.768 (inactive). In the case of `O=C(c1ccc(/C=C/c2n[nH]c3ccccc23)cc1)N1CCNCC1`, the “PARP1 L713F-nLuc/akaLuc ratio” value was 1.3 (inactive). Under `N#Cc1cc(F)cc(Oc2ccc3c(c2C(F)F)[C@@H](O)C(F)(F)S3(=O)=O)c1` stands 1.92 (inactive); under `O=C(NCCCN1CCCC1)c1cncc(-c2ccccc2N2CCN(CCc3c[nH]c4ccccc34)CC2)c1`, 0.537 (inactive).
